Assay outcomes from PubChem.
TROY signal inh: TROY signaling inhibition. 360,000 compounds, 0.98% hits. inhibition, % at 10 µM. Q293 LMP1-TROYcd NF-kB luciferase reporter, 4 h;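 active means compounds whose plate-normalised and pattern-corrected inhibition of the luciferase reporter signal at the single screening dose is 50% or more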
LMP1 NFkB inh: reduces LMP1-driven NF-kappaB luciferase signal. LMP1-induced NF-kappaB luciferase reporter cells, luminescence. inhibition, % at 12.5 µM. 350,000 compounds, 0.69% hits. AID 504558; in the data active means inhibition above about 41%; inconclusive means no clear call, values can overlap the other calls;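 further: 0% = neutral control wells and 100% = reference inhibitor control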
EWS-Fli block: blocks EWS/Fli oncoprotein-driven transcription; A673 NR0B1-luciferase reporter, viability-normalised; inhibition, % at 12.6 µM; 350,000 compounds, 0.67% hits;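 active means mean inhibition of at least 50% after viability correction, with every replicate also passing that limit; inconclusive means mean reaches 50% but only one of two replicates passes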;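 further: firefly luciferase signal divided by Alamar Blue viability fluorescence both relative to DMSO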
LGR2 inh: Drosophila LGR2 receptor signaling inhibition | HEK293 LGR2, CRE-luciferase, bursicon-stimulated, 4 h | inhibition, % at 9.99 µM | 380,000 compounds, 0.35% hits | AID 720647;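 active means drop in luminescence signal, shown as inhibition above about 50% in the replicate tests, limit read from the data, passing the limit was not always enough; inconclusive means probably only some replicates passing the limit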;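 further: agonist challenge used bursicon conditioned medium at about half maximal strength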
TWEAK Fn14 block: inhibitors of TWEAK-Fn14 interaction signaling; TWEAK-stimulated Fn14 reporter cells, luciferase luminescence, 8 h; inhibition, % at 10 µM; 360,000 compounds, 2% hits; in the data active means inhibition above about 50%
Numbers without * were called inactive; ? = inconclusive; nt = no result shown; ! = a repeat was not active. Shown are actives, neighbours in structure and some others; about 2.5% of the full set was active somewhere.

SMILES	TROY signal inh	LMP1 NFkB inh	EWS-Fli block	LGR2 inh	TWEAK Fn14 block
COc1ccc(OC)c(NC(=O)C(=O)NCCC2=CCCCC2)c1	-30.7	11.5	nt	-6.8	77.8*
O=C(CNC(=S)N(Cc1ccccc1F)C1CCCCC1)NCCCN1CCOCC1	11.0	4.0	-4.0	-7.0	84.5*
Cc1ccccc1NC(=O)c1cnc2ccccn2c1=O	34.4	29.3	nt	nt	83.4*
Cc1noc(C)c1S(=O)(=O)Nc1ccc2c(c1)C(=O)N([C@H](C)CO)C[C@@H](C)[C@H](CN(C)C(=O)CCC(F)(F)F)OCCCC[C@@H](C)O2	nt	nt	-0.6	0.1	nt
Cc1cc(C(=O)Nc2ccc3c(c2)OCCO3)ccc1[N+](=O)[O-]	26.0	3.5	39.0	59.3*	62.4*
OC1(c2cccc(C(F)(F)F)c2)CCN(c2ncnc3c2[nH]c2ccc(F)cc23)CC1	77.4*	44.0*	nt	nt	97.6*
Cc1sc(NC(=O)CN2CCOCC2)nc1-c1ccc2c(c1)CCN2S(=O)(=O)c1ccccc1	5.8	15.6	26.0	-2.1	15.8
C=CCn1c(CSCc2ccc(Cl)cc2)nnc1SCC(=O)NCc1ccccc1	15.0	-8.0	nt	8.5	24.5
CCN(C(=S)Nc1cc(S(=O)(=O)N2CCOCC2)ccc1Cl)c1cccc2ccccc12	15.4	2.9	-10.5	12.1	86.7*
C[C@@H]1CN([C@@H](C)CO)C(=O)Cc2cc(N(C)C)ccc2O[C@H]1CN(C)CC1CC1	nt	nt	-3.2	-6.5	nt
C[C@H](CO)N1C[C@H](C)[C@H](CN(C)C(=O)CC2CC2)Oc2cc(-c3cncnc3)ccc2S1(=O)=O	nt	nt	-4.0	5.6	nt
COc1ccc(-c2noc(CCC(=O)Nc3cccnc3)n2)cc1	-14.3	nt	-27.8	-14.0	-24.7
O=C(/C=C\Nc1ccccn1)c1ccc(Cl)cc1	50.0	20.7	nt	nt	87.5*
O=C(CSc1ccc(Cl)cc1)N1CCC(c2nc3ccccc3s2)CC1	25.3	14.0	nt	nt	43.6
C/C(Cl)=C\Cn1c(O)c(N=NC(N)=S)c2ccccc21	-33.7	18.3	57.5*	14.0	-15.0
COc1ccc(S(=O)(=O)Nc2ccc3c(c2)C(=O)N([C@H](C)CO)C[C@@H](C)[C@@H](CN(C)C(=O)c2ccncc2)OCCCC[C@@H](C)O3)cc1	nt	nt	0.1	11.7	nt
Cc1ccc(-c2ccc3c(c2)O[C@@H](CN(C)Cc2ccccn2)[C@H](C)CN([C@H](C)CO)S3(=O)=O)cc1	nt	nt	65.5*	5.0	nt
O=C(C[C@H]1CC[C@H]2[C@@H](COC[C@@H](O)CN2Cc2nccs2)O1)NCc1ccc(Cl)cc1	nt	nt	2.1	-25.1	nt
Cc1ccc2[nH]c(-c3cccc(F)c3)cc(=O)c2c1	-23.6	-7.2	56.7*	-38.5	-30.5
Cc1c(/C=N/n2cnnc2)c2ccccc2n1CCOc1ccc(Cl)cc1	54.4*	4.4	nt	nt	48.4
O=C(NC12CC3CC(CC(C3)C1)C2)c1ccc(-c2ccc(Cl)cc2)o1	53.6*	-49.5	-71.1	-46.4	35.8
Cn1cccc1C(=O)NCCc1ccc(Cl)cc1	-24.7	0.9	-85.4	-49.3	-15.2
COc1ccc(-c2nc(CN3CCN(c4ccccc4OC)CC3)c(C)o2)cc1	-12.7	9.5	15.4	1.9	-18.9
C[C@@H]1CCCCO[C@H](CN(C)Cc2ccccc2)[C@@H](C)CN([C@@H](C)CO)C(=O)c2cc(NC(=O)Nc3ccccc3)ccc2O1	nt	nt	2.6	15.0	nt
C[C@@H]1CCCCO[C@H](CN(C)S(=O)(=O)c2cccs2)[C@@H](C)CN([C@H](C)CO)C(=O)c2cc(NC(=O)c3ccncc3)ccc2O1	nt	nt	-1.0	-7.6	nt
SMILES	TROY signal inh	LMP1 NFkB inh	EWS-Fli block	LGR2 inh	TWEAK Fn14 block
CCCN1C[C@H](C)[C@@H](OC)CN(C)C(=O)c2cc(NC(=O)c3cccc(F)c3)ccc2OC[C@H]1C	nt	nt	9.3	6.6	nt
O=C(C#Cc1cccc([N+](=O)[O-])c1)c1ccccc1	63.1*	45.8*	nt	nt	66.3*
CC(C)NC(=O)Nc1ccc2c(c1)CC(=O)N([C@H](C)CO)C[C@H](C)[C@@H](CN(C)Cc1ccc(Oc3ccccc3)cc1)O2	nt	nt	11.0	-1.6	nt
C[C@@H]1CN([C@H](C)CO)C(=O)c2cccc(NC(=O)c3nc4ccccc4s3)c2O[C@H]1CN(C)C(=O)Nc1cccc2ccccc12	nt	nt	nt	-1.5	nt
COc1ccc(-c2[nH]ncc2-c2ccc3c(c2)OCCO3)c(O)c1	60.9*	63.9*	nt	?	77.7*
COC(=O)c1c(-c2ccc(Br)cc2)csc1NC(=O)Cc1ccc(OC)c(OC)c1	-17.9	18.5	nt	-3.9	32.2
O=[N+]([O-])c1ccc(NCCOc2ccccc2Cl)nc1	-33.6	-3.9	-28.2	-15.2	50.6*
COCC(=O)Nc1ccc2c(c1)C(=O)N(C)[C@@H]1CC[C@H](CC(=O)NCc3ccccc3)O[C@@H]1CO2	nt	nt	-1.8	-16.3	nt
CCn1c(C)cc(C=C2C(=O)c3ccccc3C2=O)c1C	31.0	-14.4	-11.4	-4.3	53.6*
COc1ccc(CN(C)C[C@@H]2OCCCC[C@@H](C)Oc3ccc(NC(=O)CCC(F)(F)F)cc3C(=O)N([C@H](C)CO)C[C@@H]2C)cc1	nt	nt	4.7	-4.0	nt
NC(=O)[C@H]1CC2(CC(c3cccc(NC(=O)COc4ccc(Cl)cc4)c3)=NO2)CN1C(=O)Cc1ccc([N+](=O)[O-])cc1 (some centres not stated)	28.9	26.0	12.5	24.5	65.4*
CCOC(=O)C1=C(COCCN)NC(C)=C(C(=O)OC)C1c1ccccc1Cl (configuration not stated)	65.6*!	-4.3	1.8	17.7	2.8
Cc1cnc(C(=O)OCC(=O)Nc2ccc(Oc3ccccc3)cc2)cn1	24.1	6.0	nt	nt	11.0
O=C(Nc1cccc(S(=O)(=O)N2CCCCC2)c1)c1ccccc1NS(=O)(=O)c1ccc(F)cc1	54.1*	2.5	-11.8	21.9	58.0*
COc1ccc(-n2c(C)c(C(C)=O)c3cc(OC(C)=O)ccc32)cc1	52.1*	59.6*	3.0	24.7	83.9*
O=C(Cn1cnc2c(nnn2Cc2ccccc2)c1=O)N1CCN(c2ccccc2)CC1	2.6	83.0*	-3.6	-3.3	10.3
Cc1nonc1NC(=O)CSc1nc(C23CC4CC(CC(C4)C2)C3)nc2ccccc12	-5.4	-18.7	-1.6	12.7	66.4*
C[C@H](CO)N1C[C@H](C)[C@@H](CN(C)Cc2ccc3c(c2)OCO3)Oc2ccc(NS(=O)(=O)c3cn(C)cn3)cc2CC1=O	nt	nt	-4.1	-8.7	nt
CC(=O)Oc1ccccc1C(=O)C=Cc1cccc([N+](=O)[O-])c1	19.6	18.4	43.5	101.4*	82.6*
CC(=O)Nc1ccc(S(=O)(=O)Nc2cccc(-c3ccc4nncn4n3)c2)cc1	-0.1	-7.4	-7.7	15.5	-26.6
O=C(c1cc2nc(-c3ccco3)cc(C(F)(F)F)n2n1)N1CCN(c2ccccn2)CC1	-1.9	10.1	nt	nt	50.7*
COc1cc2c(c(OC)c1OC)-c1ccc(OC)c(=O)cc1[C@@H](NC(C)=O)CC2	28.1	-1.8	62.5*	-15.7	0.9
CO[C@H]1CN(C)C(=O)c2ccc(NC(C)=O)cc2OC[C@@H](C)N(CC2CCCCC2)C[C@@H]1C	nt	nt	-2.5	17.9	nt
Clc1ccc2[nH]c(-c3ccccc3)cc2c1	-60.3	-31.7	nt	nt	-6.8
COc1ccc(OCc2n(CC(=O)OC3CC(C)CCC3C(C)C)c3ccccc3[n+]2C)cc1 (configuration not stated)	47.1	2.0	53.1*	23.3	41.8
O=C(Nc1ccccc1Cl)c1cc(S(=O)(=O)N2CCCC(C(=O)O)C2)ccc1F (configuration not stated)	5.6	-1.1	nt	22.4	88.0*
CCCCCN1C=CC(=C2C(=O)c3ccccc3C2=O)C=C1	78.3*	76.2*	90.9*	104.1*	77.4*
